Results on nine molecules are retold here after PubChem BioAssay (NCI).

Each structure is given as a SMILES string. This is part of a sample that, as a whole, favours compounds with a hit. Of some 83,000 tested, about 20% had one in any assay.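 Testing used 96-well plates and a 48-hour single-concentration exposure. Example: -40 means 40% of the starting cells died.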 A number with no mark means an inactive call. Active and inactive are the calls of the source. Rule for the calls: active = growth percent below 10; inactive = the rest.

Among the test systems are NCI-H23 lung; NCI-H226 lung; HOP-62 NSCLC; NCI-H460 lung; NCI-H522 lung; A549/ATCC NSCLC; 786-0 renal; COLO 205 colon; DU-145 prostate; K-562 leukemia; MALME-3M melanoma; MDA-MB-231 breast; RXF 393 renal; SF-268 CNS; SF-295 CNS; SF-539 CNS; UACC-257 melanoma; M14 melanoma.
What all share (experiment): NCI-60 one-dose screen, 48 h (100 = growth as untreated, 0 = no growth, -100 = all killed)
What all share (settings): 10 µM unless noted

With `COc1cc(C2CC(c3ccc(Cl)cc3)=NN2C(C)=O)ccc1Oc1nc2c(c(=O)n(C)c(=O)n2C)n1C` (configuration not stated), the growth with NCI-H23 lung is 84.2%; in the experiment on NCI-H226 lung, 76.8%; in the experiment with HOP-62 NSCLC, 98.7%; in the experiment on NCI-H460 lung, 88.1%; in the experiment on NCI-H522 lung, 92.5%; in the experiment on A549/ATCC NSCLC, 59.7%. The growth was 111% in the experiment on 786-0 renal; 102% with COLO 205 colon; 65.2% in the experiment with DU-145 prostate; 101% with K-562 leukemia; 100% in the experiment on MALME-3M melanoma; 85.8% in the experiment on MDA-MB-231 breast. Moreover, the growth with RXF 393 renal was 86.8%; in the experiment with SF-268 CNS it was 56.8%; in the experiment with SF-295 CNS, 62.6%; in the experiment with SF-539 CNS, 102%; in the experiment on UACC-257 melanoma, -8% (active); in the experiment on M14 melanoma, 67.8%.

Consider `CC(=O)Oc1ccccc1C(=O)Nc1ncc([N+](=O)[O-])s1`, for which the growth was 6.3% (active) in the experiment with NCI-H23 lung; 63.5% in the experiment with NCI-H226 lung; 67.1% in the experiment on HOP-62 NSCLC; 13.4% in the experiment with NCI-H460 lung; -15.9% (active) in the experiment on NCI-H522 lung; 51.2% in the experiment with A549/ATCC NSCLC. Besides, the growth was -11.4% (active) in the experiment on 786-0 renal; 93.2% with COLO 205 colon; 32.1% in the experiment on DU-145 prostate; -8.68% (active) with K-562 leukemia; -10.6% (active) in the experiment with MALME-3M melanoma; 26.9% in the experiment with MDA-MB-231 breast. In addition, the growth is 54.5% with RXF 393 renal; 18.7% in the experiment with SF-268 CNS; 9.28% (active) in the experiment with SF-295 CNS; 39.5% in the experiment with SF-539 CNS; 39.2% in the experiment with UACC-257 melanoma; 14.6% with M14 melanoma.

Turning to `c1ccc2oc(-c3cnc4nonc4n3)cc2c1`, the growth with NCI-H23 lung is 94.8%; in the experiment on NCI-H226 lung, 92.1%; with HOP-62 NSCLC, 84.7%; in the experiment on NCI-H460 lung it was 95.8%; with NCI-H522 lung it was 78.3%; in the experiment with A549/ATCC NSCLC, 96.4%. Moreover, the growth was 103% with 786-0 renal; 103% in the experiment on COLO 205 colon; 114% in the experiment on DU-145 prostate; 103% in the experiment with K-562 leukemia; 105% in the experiment on MALME-3M melanoma; 87.9% with MDA-MB-231 breast. Also, the growth in the experiment with RXF 393 renal is 112%; in the experiment on SF-268 CNS, 99.7%; with SF-295 CNS, 103%; with SF-539 CNS it was 101%; in the experiment with UACC-257 melanoma, 99.2%; in the experiment with M14 melanoma it was 106%.

For the molecule `CCN(CC)c1ccc(/C=N/N=C(N)N)cc1`, the growth with NCI-H23 lung was 65.7%; in the experiment on NCI-H226 lung, 84.5%; with HOP-62 NSCLC, 54.8%; in the experiment with NCI-H460 lung, 23.3%; in the experiment on NCI-H522 lung, 27.1%; with A549/ATCC NSCLC it was 44.6%. In addition, the growth in the experiment on 786-0 renal was 72.4%; with COLO 205 colon it was 30.2%; in the experiment on DU-145 prostate it was 55.5%; with K-562 leukemia it was 26.3%; in the experiment with MALME-3M melanoma, 58.9%; in the experiment with MDA-MB-231 breast it was 66%. Also, the growth in the experiment with RXF 393 renal was 68%; in the experiment with SF-268 CNS it was 45.7%; with SF-295 CNS it was 27.8%; with SF-539 CNS, 51.8%; in the experiment with UACC-257 melanoma it was 47.9%; in the experiment on M14 melanoma it was 42.4%.

With `COc1cc2c(=O)n(CCCN(C)C)c3c4cc[nH]c4ncc3c2cc1OC`, the growth is 41.4% in the experiment on NCI-H23 lung; 37.1% in the experiment on NCI-H226 lung; 11.8% in the experiment on HOP-62 NSCLC; 17.6% in the experiment on NCI-H460 lung; 0.675% (active) with NCI-H522 lung; 44.1% in the experiment with A549/ATCC NSCLC. The growth is 33.7% with 786-0 renal; 13.2% with COLO 205 colon; 30.8% with DU-145 prostate; 54.3% in the experiment with K-562 leukemia; 62.4% with MALME-3M melanoma; 50.8% in the experiment on MDA-MB-231 breast. In addition, the growth with RXF 393 renal was 23.1%; in the experiment on SF-268 CNS it was 28.3%; with SF-295 CNS it was 29.2%; in the experiment with SF-539 CNS, 73.3%; in the experiment with UACC-257 melanoma, 87.9%; in the experiment with M14 melanoma it was 40.5%.

`ClC1(Cl)C2CCCCCCC21` (configuration not stated): the growth is 107% in the experiment on NCI-H23 lung; 103% with NCI-H226 lung; 108% in the experiment with HOP-62 NSCLC; 107% in the experiment with NCI-H460 lung; 84.5% in the experiment on NCI-H522 lung; 98.2% in the experiment with A549/ATCC NSCLC. The growth in the experiment with 786-0 renal was 94.9%; in the experiment with COLO 205 colon, 129%; with DU-145 prostate, 121%; with K-562 leukemia, 97.8%; with MALME-3M melanoma, 107%; in the experiment with MDA-MB-231 breast, 122%. The growth is 117% with RXF 393 renal; 112% with SF-268 CNS; 101% with SF-295 CNS; 117% with SF-539 CNS; 106% in the experiment with UACC-257 melanoma; 98.7% in the experiment with M14 melanoma.

With `COc1cccc(N2CCN(c3ncnc4cc[nH]c34)CC2)c1`, the growth in the experiment on NCI-H23 lung was 42.8%; in the experiment on NCI-H226 lung, 55.1%; with HOP-62 NSCLC it was 34.2%; in the experiment with NCI-H460 lung, 66.9%; with NCI-H522 lung it was 51.5%; in the experiment on A549/ATCC NSCLC it was 60.2%. The growth was 70.9% with 786-0 renal; 88.2% in the experiment on COLO 205 colon; 90.6% in the experiment on DU-145 prostate; 37.7% with K-562 leukemia; 75.1% with MALME-3M melanoma; 84.4% in the experiment on MDA-MB-231 breast. The growth in the experiment on RXF 393 renal is 99.3%; in the experiment with SF-268 CNS, 90.7%; in the experiment on SF-295 CNS it was 44.2%; in the experiment with SF-539 CNS it was 72.8%; with UACC-257 melanoma, 47.5%; in the experiment on M14 melanoma, 58.2%.

Regarding `COc1ccc(C(=O)N2N=C(c3ccc(F)cc3)CC2c2cn(-c3ccccc3)nc2-c2ccccc2)cc1` (configuration not stated), the growth was 51% in the experiment on NCI-H23 lung; 91.2% with NCI-H226 lung; 40.5% in the experiment with HOP-62 NSCLC; 53.3% in the experiment with NCI-H460 lung; 52.4% in the experiment on NCI-H522 lung; 41.1% with A549/ATCC NSCLC. In addition, the growth with 786-0 renal is 69.6%; with COLO 205 colon, 57%; in the experiment with DU-145 prostate, 57.5%; with K-562 leukemia, 40.3%; in the experiment on MALME-3M melanoma it was 73.7%; with MDA-MB-231 breast, 60.2%. For the same molecule, the growth in the experiment with RXF 393 renal is 73.7%; in the experiment with SF-268 CNS, 70.1%; with SF-295 CNS it was 65.1%; in the experiment on SF-539 CNS, 85.7%; in the experiment with UACC-257 melanoma, 78.6%; in the experiment on M14 melanoma it was 55%.

As for `COc1ncnc2[nH]cc(CN3CCN(c4ccc(F)cc4)CC3)c12`, the growth with NCI-H23 lung was 98.4%; in the experiment with NCI-H226 lung it was 103%; in the experiment with HOP-62 NSCLC, 107%; in the experiment on NCI-H460 lung it was 108%; with NCI-H522 lung, 95.1%; in the experiment with A549/ATCC NSCLC, 96.5%. Besides, the growth with 786-0 renal was 103%; in the experiment with COLO 205 colon, 116%; in the experiment on DU-145 prostate it was 116%; with K-562 leukemia, 108%; in the experiment with MALME-3M melanoma it was 103%; in the experiment with MDA-MB-231 breast, 117%. Moreover, the growth is 111% in the experiment on RXF 393 renal; 104% in the experiment with SF-268 CNS; 98.1% in the experiment with SF-295 CNS; 108% in the experiment with SF-539 CNS; 99.8% in the experiment on UACC-257 melanoma; 106% with M14 melanoma.
